We go through eight molecules from PubChem BioAssay (NCI).

Compounds without any hit were thinned out: in the full panel of roughly 83,000, 20% have a hit.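 Growth was measured after 48 h exposure to one concentration of compound in 96-well plates. Values under 10 count as active.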 A number with no mark means an inactive call. The source made the active and inactive calls.

Among the test systems are HCT-15 colon; HT29 colon; SNB-19 CNS; U251 CNS; PC-3 prostate; UACC-62 melanoma; LOX IMVI melanoma; SK-MEL-28 melanoma; SK-MEL-2 melanoma; EKVX NSCLC; SN12C renal; UO-31 renal; TK-10 renal; ACHN renal; CAKI-1 renal; A498 renal; CCRF-CEM leukemia; MOLT-4 leukemia; SK-MEL-5 melanoma.
Experiment in all cases: NCI-60 one-dose screen, 48 h (100 = growth as untreated, 0 = no growth, -100 = all killed)
Common to all, as to settings: 10 µM unless noted

For the molecule `COc1ccc(C(=O)/C=C/c2ccc(Cl)cc2)cc1S(N)(=O)=O`, the growth in the assay with HCT-15 colon was 26.3%; in the assay on HT29 colon, 43.6%; in the assay with SNB-19 CNS, 14%; with U251 CNS, 32%; with PC-3 prostate, -55.6% (active); with UACC-62 melanoma it was 46.4%. Moreover, the growth in the assay on LOX IMVI melanoma is 10.6%; in the assay on SK-MEL-28 melanoma, 97.8%; in the assay on SK-MEL-2 melanoma, 80.3%; in the assay with EKVX NSCLC, 87.3%; in the assay with SN12C renal, 15.4%; in the assay on UO-31 renal, 33.1%. Also, the growth is 70% in the assay with TK-10 renal; 58.4% with ACHN renal; 74.9% in the assay on CAKI-1 renal; 84.6% in the assay on A498 renal; -18.3% (active) with CCRF-CEM leukemia; -5.39% (active) in the assay on MOLT-4 leukemia.
`C/C(=C(\c1ccc(OCCCN(C)C)cc1)c1ccc(OC(=O)Cc2ccccc2)cc1)c1ccc(Cl)cc1`: the growth in the assay on HCT-15 colon was 45.2%; in the assay on HT29 colon, 4.56% (active); in the assay on SNB-19 CNS, 89.8%; in the assay on U251 CNS, 55%; in the assay on PC-3 prostate, 75.9%; in the assay with SK-MEL-5 melanoma, 82.7%. Further, the growth with UACC-62 melanoma is 81.8%; in the assay on LOX IMVI melanoma it was 3.29% (active); in the assay with SK-MEL-28 melanoma it was 76.4%; in the assay with SK-MEL-2 melanoma, 92.7%; in the assay with EKVX NSCLC, 70.4%; in the assay on SN12C renal, 87.3%. The growth with UO-31 renal was 62%; with TK-10 renal, 87.8%; with ACHN renal, 94.3%; in the assay on CAKI-1 renal it was 83.7%; in the assay on A498 renal, 103%; in the assay with CCRF-CEM leukemia, 66.4%. Further, in the assay with MOLT-4 leukemia, the growth is 48.7%.
In the case of `CCCCC#Cc1c(I)n(C2OC(CO[Si](C)(C)C(C)(C)C)C3OC(C)(C)OC32)c(=O)[nH]c1=O` (stereo not given), the growth in the assay on HCT-15 colon is 68.2%; with HT29 colon, 69.3%; with SNB-19 CNS, 97.6%; in the assay with U251 CNS, 82.6%; with PC-3 prostate, 84.4%; in the assay on SK-MEL-5 melanoma, 90.4%. For the same molecule, the growth in the assay on UACC-62 melanoma is 81%; in the assay on LOX IMVI melanoma it was 19.3%; in the assay with SK-MEL-28 melanoma, 68.9%; in the assay with SK-MEL-2 melanoma, 55.6%; in the assay with EKVX NSCLC it was 92.2%; in the assay on SN12C renal, 85.1%. In addition, the growth in the assay with UO-31 renal is 56.1%; in the assay on TK-10 renal it was 68.9%; in the assay on ACHN renal, 72.5%; with CAKI-1 renal, 74.4%; with A498 renal, 99.1%; in the assay with CCRF-CEM leukemia, 8.63% (active). For the same molecule, the growth with MOLT-4 leukemia is 4.72% (active).
Consider `Cc1[nH]c(C(=O)Nc2ccc(C(N)=O)cc2OC(C)C)c(Cl)c1Cl`, for which the growth in the assay with HCT-15 colon was 96.1%; with HT29 colon it was 111%; with SNB-19 CNS it was 99%; in the assay with PC-3 prostate it was 99.3%; in the assay with SK-MEL-5 melanoma, 99.3%; in the assay on UACC-62 melanoma it was 106%. Moreover, the growth with LOX IMVI melanoma was 96.1%; in the assay on SK-MEL-28 melanoma, 106%; with SK-MEL-2 melanoma, 100%; in the assay on EKVX NSCLC it was 86.3%; in the assay on SN12C renal, 99.9%; in the assay with UO-31 renal it was 74.4%. The growth is 117% with TK-10 renal; 97.2% in the assay on ACHN renal; 105% with CAKI-1 renal; 84.3% in the assay on A498 renal; 92.5% in the assay with CCRF-CEM leukemia; 89.2% with MOLT-4 leukemia.
With `C#CC(F)(F)[C@]1(O)CCC2C3CCC4=CC(=O)CCC4=C3[C@@H](c3ccc(N(C)C)cc3)C[C@@]21C` (stereo not given in full), the growth was 90% with HCT-15 colon; 87.9% with HT29 colon; 98.6% in the assay with SNB-19 CNS; 89.3% with U251 CNS; 66% in the assay on PC-3 prostate; 84% in the assay on SK-MEL-5 melanoma. The growth with UACC-62 melanoma was 81%; in the assay on LOX IMVI melanoma, 96.2%; with SK-MEL-28 melanoma it was 109%; in the assay with SK-MEL-2 melanoma, 91.8%; with EKVX NSCLC, 90.4%; in the assay on SN12C renal, 104%. Besides, the growth was 76.3% in the assay on UO-31 renal; 89.7% with TK-10 renal; 99.4% in the assay on ACHN renal; 86.4% in the assay on CAKI-1 renal; 87.9% in the assay on A498 renal; 56.7% in the assay on CCRF-CEM leukemia. In the assay with MOLT-4 leukemia, the growth is 75.4%.
Take `COC12C=C/C(=C(/C(=O)OCc3ccccn3)C(=O)CCCCCCCCC3(OC)C=C/C(=C(/C(=O)OCc4ccccn4)C(=O)CCCCCCCC1)O3)O2`: the growth with HCT-15 colon was -37.5% (active); in the assay on HT29 colon, 3.23% (active); with SNB-19 CNS, 12.5%; with U251 CNS, -25.6% (active); in the assay on PC-3 prostate it was -37.4% (active); in the assay on SK-MEL-5 melanoma it was -83.3% (active). Besides, the growth with UACC-62 melanoma is -52.5% (active); in the assay on LOX IMVI melanoma, -69.6% (active); in the assay on SK-MEL-28 melanoma, -11.1% (active); in the assay with SK-MEL-2 melanoma, 10.8%; in the assay on EKVX NSCLC, -9.9% (active); in the assay with SN12C renal, -22.2% (active). The growth with UO-31 renal is -45.7% (active); in the assay on TK-10 renal, 4.32% (active); in the assay on ACHN renal, -14.9% (active); in the assay on CAKI-1 renal, -4.53% (active); in the assay with A498 renal it was -86.3% (active); in the assay on CCRF-CEM leukemia, 0.645% (active). Also, the growth in the assay on MOLT-4 leukemia was 0.868% (active).
Consider `C=C1C(=O)O[C@H]2[C@H]1CC/C(CNC(=O)/C=C/c1cc(OC)c(OC)c(OC)c1)=C\CC[C@@]1(C)O[C@@H]21`, for which the growth in the assay with HCT-15 colon was 1.96% (active); in the assay with HT29 colon, -66.4% (active); in the assay on SNB-19 CNS, 46.9%; in the assay on U251 CNS it was 25.9%; with PC-3 prostate, 37.1%; in the assay on SK-MEL-5 melanoma it was 20.6%. Also, the growth in the assay with UACC-62 melanoma is -36.3% (active); in the assay with LOX IMVI melanoma, -88% (active); in the assay on SK-MEL-28 melanoma, -32.7% (active); with SK-MEL-2 melanoma it was 3.52% (active); in the assay with EKVX NSCLC, 25.3%; in the assay with SN12C renal, 28.1%. In addition, the growth is -38.2% (active) in the assay with UO-31 renal; -86.5% (active) in the assay with TK-10 renal; -79.6% (active) in the assay with ACHN renal; 33.9% with CAKI-1 renal; -9.24% (active) with A498 renal; -10.6% (active) in the assay with CCRF-CEM leukemia. Further, the growth in the assay with MOLT-4 leukemia was -26.6% (active).
For the molecule `N#C/C(=N\Nc1ccccc1)C(=O)Nc1cc(-c2ccccc2)nn1-c1ccccc1`, the growth was 13.1% in the assay with HCT-15 colon; 31.5% with HT29 colon; 14.6% with SNB-19 CNS; 8.34% (active) with U251 CNS; 10% in the assay with PC-3 prostate; -27.5% (active) with SK-MEL-5 melanoma. For the same molecule, the growth with UACC-62 melanoma was 14.2%; with LOX IMVI melanoma, 52.9%; in the assay on SK-MEL-28 melanoma it was 44.9%; with SK-MEL-2 melanoma, 22.6%; with EKVX NSCLC it was 28.3%; in the assay with SN12C renal, 3.41% (active). In addition, the growth is 29.7% in the assay with UO-31 renal; 38.6% in the assay on TK-10 renal; 39% in the assay on ACHN renal; 37.9% with CAKI-1 renal; 1.62% (active) in the assay with A498 renal; 26.6% in the assay on CCRF-CEM leukemia. Moreover, in the assay on MOLT-4 leukemia, the growth was 33.3%.
